From PubChem BioAssay AID504848 (National Center for Advancing Translational Sciences (NCATS), 2011) come the findings set out here.

Each structure is given as a SMILES string. The campaign covered roughly 2,300 compounds. About 1,400 (61%) were called active. Inconclusive results (about 29%) are left out. Calls come from the whole dose curve; as a rule, active = well fitted inhibition curve with a large enough effect; inconclusive = small, poorly fitted or top-dose-only effect, or effect the other way; inactive = no such curve, though single readings can be large or run the other way. The set was probably picked from earlier hits. The list shows a part of the results.
% is set by controls: 0 for no effect and ±100 for the full control effect; potency is the fitted concentration of half-maximal effect.

A short description of this test: Confirmation screen for delayed death inhibitors of the malarial parasite plastid, 96 hour incubation. Note: nearly all actives have a fitted effect of over 60% in size. The conditions noted are these: P. falciparum luciferase growth in erythrocytes; series mostly up to 28.7 µM; activity change, negative = inhibition: at the top concentration. In short, it runs like this: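 Two-generation (96 h, 37 C) exposure of P. falciparum carrying an integrated firefly luciferase reporter in erythrocytes, 0.1% parasitemia and 2% hematocrit final, Albumax-supplemented RPMI. Luminescence decrease measures growth inhibition.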
As to `Cc1oc(/C=N/NS(=O)(=O)c2ccccc2)cc1Br`, the “activity change, negative = inhibition” value was -5.08% (inactive).
Take `O=C(/C=C/c1ccc(Cl)c(Cl)c1)NCCCn1ccnc1`: the Potency was 12.6 µM (active).
Turning to `CCC(=O)N1CCc2cc(Br)cc(S(=O)(=O)NCc3ccco3)c21`, the Potency was 12.6 µM (active).
With `CC(C)(C)Sc1ccc([N+](=O)[O-])cc1C(=O)Nc1ccncc1`, the Potency was 2.51 µM (active).
For `CCN(CC)C1=N/C(=C\c2ccc(OC)cc2)C(=O)N1c1ccccc1`, the Potency was 12.6 µM (active).
For `COc1ccc(NC(=O)Cc2coc3cc(C)c(C(C)C)cc23)cc1S(=O)(=O)N1CCOCC1`, the Potency was 7.94 µM (active).
For `Cc1ccccc1C(=O)Nc1ccc2c(c1)CCCN2C(=O)c1cccs1`, the Potency was 12.6 µM (active).
Turning to `C=C1c2c(Cl)ccc(O)c2C(O)=C2C(=O)[C@@]3(O)C(O)=C(C(N)=O)C(=O)[C@@H](N(C)C)[C@@H]3[C@@H](O)[C@H]12`, the Potency was 2 µM (active).
As to `COC(=O)Nc1ccc2c(c1)N(C(=O)CCCl)c1ccccc1S2`, the Potency is 12.6 µM (active).
On the same count and under the same terms, the value for `CCC(=O)N1c2ccccc2NC2=C(C(=O)CC(c3ccco3)C2)C1c1ccco1` (configuration not stated) was 10 µM (active); that for `C=C1C(=O)[C@@]23[C@H](O)C[C@@H]4C(C)(C)CC[C@H](O)[C@]4(C)[C@@H]2C[C@H](O)[C@@H]1[C@H]3O` was 14.1 µM (active).
Consider `COC(=O)CCC(=O)OC1(C)C(=O)C=C2C=C(C3CC3)N(CCCOC(C)C)C=C2C1=O` (configuration not stated), for which the Potency is 1.12 µM (active).
In the case of `COc1ccccc1N(Cc1ccccc1)S(=O)(=O)c1cccc(C(=O)Nc2ccccn2)c1`, the Potency is 7.08 µM (active).
Regarding `C=C1CCC2[C@](C)(CO)[C@H](O)CC[C@@]2(C)[C@@H]1C/C=C1\C(=O)OC[C@H]1O` (some centres not stated), the Potency was 11.2 µM (active).
On to `CC(=O)O[C@@]12CO[C@@H]1C[C@H](O)[C@@]1(C)C(=O)[C@H](O)C3=C(C)[C@@H](OC(=O)C(O)[C@@H](NC(=O)OC(C)(C)C)c4ccccc4)C[C@@](O)([C@@H](OC(=O)c4ccccc4)[C@H]21)C3(C)C` (some centres not stated), for which the Potency is 0.141 µM (active).
Same read-out and setting: the value for `O=C(CN(c1ccc2c(c1)OCCO2)S(=O)(=O)c1ccccc1)NCc1ccc(Cl)cc1` was 12.6 µM (active); that for `CCOc1cc(/C=C2\COc3ccccc3C2=O)ccc1OCC(=O)N(C)C` was 12.6 µM (active).
`CC(=O)NC(=S)Nc1ccccc1C(=O)NC1CCCCC1`: the Potency was 12.6 µM (active).
Turning to `O=C(Nc1ccccc1SCC1CSc2nc3ccccc3c(=O)n21)c1ccccc1` (configuration not stated), the Potency is 12.6 µM (active).
Turning to `CCOc1ccc2nc(C)cc(Nc3cccc([N+](=O)[O-])c3)c2c1`, the Potency was 2 µM (active).
As for `O=C(NC1CCCC1)C1CC(=O)N(CCc2ccccc2)C1` (configuration not stated), the “activity change, negative = inhibition” value was -58% (inactive).
On to `CCN1C/C(=C/c2ccc(OC)c(O)c2)C(=O)/C(=C/c2ccc(OC)c(O)c2)C1`, for which the Potency was 14.1 µM (active).
In the case of `CCOc1ccc(CN2CCN(Cc3ccc4cc(F)ccc4n3)CC2CCO)cc1` (configuration not stated), the Potency was 14.1 µM (active).
As for `COc1ccccc1-c1cc(C(=O)N/N=C/c2sccc2C)c2ccccc2n1`, the Potency was 3.55 µM (active).
Take `COc1cc(CN2CCN(CC#Cc3ccccc3)CC2CCO)cc(OC)c1` (configuration not stated): the Potency was 14.1 µM (active).
For `CCc1ccc(-c2nc3ccc(Br)cc3c(C(=O)O)c2C)s1`, the “activity change, negative = inhibition” value was -11.4% (inactive).
As for `COc1ccccc1N1CC(O)=C(c2nc3ccccc3s2)C1=N`, the Potency is 11.2 µM (active).
`Cc1cc(C)nc(SCc2nnc(SCC(=O)Nc3nc(-c4ccccc4)cs3)n2C)n1`: the Potency is 14.1 µM (active).
With `CN(C)CCn1c(=O)n(Cc2ccco2)c(=O)c2c3c(sc21)CCCCC3`, the Potency is 10 µM (active).
Regarding `Cc1ccc(-c2cc(=O)c3ccc(F)cc3[nH]2)cc1`, the Potency is 3.98 µM (active).
On to `CC1Cc2ccccc2N1CC(=O)Nc1ccc2c(c1)OCCCO2` (configuration not stated), for which the Potency was 15.8 µM (active).
For `COc1cc(CN2CCN(Cc3c[nH]c4ccccc34)CC2CCO)cc(OC)c1` (configuration not stated), the Potency was 12.6 µM (active).
With `Cc1c(NC(=O)c2ccc(Cl)c(S(=O)(=O)N3CCCCC3)c2)c(=O)n(-c2ccccc2)n1C`, the Potency was 10 µM (active).
As to `N#CC1=C(N)Oc2n[nH]c(-c3cccnc3)c2C1c1ccc([N+](=O)[O-])o1` (configuration not stated), the Potency was 15.8 µM (active).
For the molecule `OC(c1cc(C(F)(F)F)nc2c(C(F)(F)F)cccc12)C1CCCCN1` (configuration not stated), the Potency is 0.0501 µM (active).
In the case of `O=C(c1ccc(S(=O)(=O)Cc2cc(F)ccc2F)c([N+](=O)[O-])c1)N1CCCC1`, the Potency was 7.94 µM (active).
`COc1cccc(/C=C2\SC(=S)N(CCC(=O)N3CCCCC3CCO)C2=O)c1` (configuration not stated): the Potency is 6.31 µM (active).
With `COc1ccc(NC(=O)CCCn2cc([N+](=O)[O-])cn2)cc1`, the “activity change, negative = inhibition” value is -11.8% (inactive).
Turning to `O=C(CSc1cccc2cccnc12)N/N=C/c1cccnc1`, the Potency was 12.6 µM (active).
For the molecule `COc1cc(CNC(=O)CCn2nc(C)c3c(C)n(-c4ccccc4)nc3c2=O)cc(OC)c1OC`, the Potency is 12.6 µM (active).
On to `O=C(CCl)Nc1cccc(S(=O)(=O)NC2=NCCC2)c1`, for which the Potency was 0.794 µM (active).
`CN(CC(=O)Nc1ccc(F)c(Cl)c1)S(=O)(=O)c1ccc2c(c1)n(C)c(=O)c(=O)n2C`: the Potency was 10 µM (active).
On to `O=C(CCl)Nc1cccc(Oc2cnccn2)c1`, for which the Potency is 3.55 µM (active).
As for `CN1C(=O)c2ccccc2N(C)C1c1cccc(O)c1` (configuration not stated), the Potency was 15.8 µM (active).
In the case of `O=C(c1ccc2c(=O)n3c(nc2c1)CCCCC3)N1CCN(c2ccc([N+](=O)[O-])cc2)CC1`, the Potency was 6.31 µM (active).
Regarding `CCc1nn(CCCC(=O)NCc2ccccc2C)c(=O)c2cc3occc3n12`, the Potency was 7.08 µM (active).
As for `Cc1sc(N/N=C/c2cccnc2)nc1-c1ccccc1`, the Potency was 12.6 µM (active).
With `COC(=O)C1=CN(Cc2ccc(F)cc2)C=C(C(=O)OC)C1c1ccc(O)c(OC)c1`, the Potency was 10 µM (active).
Regarding `Cc1ccc(C2C3=C(CC(C)(C)CC3=O)N=C3c4ccccc4C(=O)C32)cc1` (configuration not stated), the Potency was 7.08 µM (active).
Consider `O=C(Nc1ccc(Cl)cc1)c1ccc(CN2CCc3ccccc3C2)cc1`, for which the Potency was 14.1 µM (active).
As for `Cc1ccc(-n2nnnc2SCC(=O)Nc2ccccc2-c2ccccc2)cc1C`, the “activity change, negative = inhibition” value was -17% (inactive).
In the case of `CCc1nnc(NC(=O)CSc2ncnc3c2cnn3-c2ccc(OC)cc2)s1`, the Potency was 12.6 µM (active).
In the case of `CCCc1cc(=O)n2nc(N3CCC(C(=O)N4CCN(c5ccc(OC)cc5)CC4)CC3)sc2n1`, the Potency was 10 µM (active).
Regarding `O=C(NCC1CCCO1)c1ccc(Cn2c(=S)[nH]c3ccccc3c2=O)cc1` (configuration not stated), the Potency is 14.1 µM (active).
`CCCSc1sc(C(=O)OC)c(-c2cccs2)c1C#N`: the “activity change, negative = inhibition” value is -103% (inactive).
`COc1ccccc1CCC(=O)N1CCN(S(=O)(=O)c2cc(C(F)(F)F)ccc2Cl)CC1`: the Potency was 11.2 µM (active).
In the case of `CSc1ccccc1OCc1cc(C(=O)NCCn2ccnc2C)no1`, the “activity change, negative = inhibition” value is -21% (inactive).
`CCOc1ccc(NC(=O)CC2C(=O)N(c3ccccc3)C(=O)N2CCOC)cc1` (configuration not stated): the “activity change, negative = inhibition” value is -4.39% (inactive).
For `CC(C)NC(=S)N/N=C/c1sc(N2CCCCC2)nc1-c1cccs1`, the Potency was 5.01 µM (active).
As for `CCOc1ccccc1OCCC(=O)N1CCN(S(=O)(=O)c2ccccc2[N+](=O)[O-])CC1`, the Potency was 11.2 µM (active).
Take `O=S(=O)(c1cnc[nH]1)N1CCN(C(c2ccc(F)cc2)c2ccc(F)cc2)CC1`: the Potency is 11.2 µM (active).
On the same count and under the same terms, then `CC(=O)c1cccc(NC(=O)CSc2ccc(-c3sc(C)nc3C)nn2)c1`, with 12.6 µM (active).
Consider `O=C(COc1ccc(Br)cc1)Nc1cc(S(=O)(=O)N2CCCCC2)ccc1N1CCCCC1`, for which the Potency is 3.98 µM (active).
In the case of `Cn1c(CCn2ccccc2=O)nc2cc(NC(=O)COc3ccccc3)ccc21`, the Potency is 10 µM (active).
With `COc1cccc(Nc2ccc(N3CCCCC3)cc2)c1OC`, the Potency was 0.355 µM (active).
On the same count and under the same terms, then `O=C(CCN1C(=O)/C(=C/c2ccccc2)SC1=S)N[C@@H](CO)Cc1ccccc1`, with 12.6 µM (active); and `COc1ccc(C(=O)CC(SCC(NC(C)=O)C(=O)O)c2ccc(Cl)cc2)cc1OC` (configuration not stated), with 11.2 µM (active).
For `Fc1ccccc1N1CCN(c2ncnc3[nH]ncc23)CC1`, the “activity change, negative = inhibition” value was -3.78% (inactive).
As for `O=C(NCc1cccnc1)c1ccc(NS(=O)(=O)c2ccccc2)cc1`, the Potency is 7.08 µM (active).
As to `CCN(CCN1CCCC1)C(=O)c1cc(COc2ccccc2SC)on1`, the Potency is 12.6 µM (active).
On to `NC(=O)CSc1nc2c(sc3ccccc32)c(=O)n1CCCN1CCOCC1`, for which the Potency is 3.16 µM (active).
With `O=C(NC1C=CS(=O)(=O)C1)c1sc2ccccc2c1Cl` (configuration not stated), the Potency was 0.398 µM (active).
`Clc1ccc2nc(-c3ccccn3)c(Nc3ccc4c(c3)OCO4)n2c1`: the Potency was 10 µM (active).
Turning to `CCOC(=O)C1CCN(c2c(NCc3ccc(C(=O)NCCC(C)C)cc3)c(=O)c2=O)CC1`, the Potency is 1.12 µM (active).
Regarding `O=C(C1=C[C@@H](c2csc3ccccc23)C[C@@H](OCCCCO)O1)N1CCN(Cc2ccc3c(c2)OCO3)CC1`, the Potency is 3.98 µM (active).
Regarding `Cc1ccc(-c2nnc(N3CCOCC3)c3ccccc23)cc1S(=O)(=O)NCC1CCCO1` (configuration not stated), the Potency was 2.51 µM (active).
Still for that read-out and setting: the value for `Cc1ccc(S(=O)(=O)Nc2cccc3ncccc23)s1` was 3.98 µM (active); that for `c1csc(CNc2ncnc3nc[nH]c23)c1` was 15.8 µM (active).
For `Cc1cccc(N(Cc2ccccc2)C(=O)CSC(C)C(=O)Nc2cc(C)on2)c1` (configuration not stated), the Potency is 8.91 µM (active).
As for `CC1(C)Cc2c(ccc3ccccc23)C(c2cc3ccccc3oc2=O)=N1`, the Potency was 4.47 µM (active).
For the molecule `COc1ccc(NC2=C(NC(C)=O)C(=O)c3ccccc3C2=O)cc1`, the Potency is 3.16 µM (active).
For `CCCCn1c(C2CCCCC2)nc2cc3[nH]c(=O)c(C(C)C)nc3cc21`, the Potency was 11.2 µM (active).
For `O=C(Nc1ccc(C2=NCCN2)cc1)c1ccc(C(=O)Nc2ccc(C3=NCCN3)cc2)c(Cl)c1`, the Potency was 0.0708 µM (active).
Turning to `Cc1ccc(NC2CCCN(C(=O)CSc3ccncc3)C2)cc1C` (configuration not stated), the Potency is 12.6 µM (active).
Turning to `CN(C)c1ccc(S(=O)(=O)N2CCCCC2)cc1NC(=O)C1=NN(c2ccccc2)C(=O)CC1`, the Potency was 3.55 µM (active).
`COc1ccc(-c2c(C(C)=O)c(C)n(C)c2C)cc1`: the Potency was 10 µM (active).
On the same count and under the same terms, then `COC(=O)c1ccc(NC(=O)C[n+]2ccccc2C)cc1`, with 12.6 µM (active).
